According to PubChem BioAssay (Tox21):
Records with an inconclusive call do not appear. Calls of active or inactive are those of the source. Unless noted, calls come from the whole dose curve; as a rule, active = well fitted curve in the direction sought with a large enough effect in the repeat runs; inconclusive = weak or mixed curves; inactive = no such curve, though single readings can be large; an effect the other way counts as inactive or inconclusive.

What was measured:
[1] = qHTS assay to identify aromatase inhibitors - cell viability counter screen (AID 743084);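 note: cells stimulated with testosterone during compound exposure; nearly all actives have a fitted effect of over 55% in size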
[2] = target: Aryl hydrocarbon receptor (Homo sapiens) (UniProt P35869); experiment: qHTS assay to identify small molecule that activate the aryl hydrocarbon receptor (AhR) signaling pathway (AID 743085);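 note: HG2L7.5c1 human HepG2 liver cells with stably integrated DRE-driven firefly reporter; series mostly up to about 70 µM; nearly all actives have a fitted effect of over 15% in size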
Method in brief: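 Measured in HG2L7.5c1 cells: CellTiter-Fluor signal (30 min incubation, 37C) for viability, then luciferase luminescence (30 min, room temperature). Compound contact time was 24 h at 37C, following a 5 h pre-incubation.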

[3] = target: Peroxisome proliferator-activated receptor gamma (Homo sapiens) (UniProt P37231); experiment: qHTS assay to identify small molecule agonists of the peroxisome proliferator-activated receptor gamma (PPARg) signaling pathway (AID 743094; active = well fitted activation curve with a large enough effect in the signal ratio in the repeat runs, not every such curve was filed as active; the % refers to the signal ratio)
Method in brief: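 Agonist activity was taken from a beta-lactamase reporter (FRET substrate, 1 h at room temperature) in HEK293H cells carrying a PPARg UAS-bla construct. Compounds in DMSO were incubated 17 h at 37C after a 5 h cell pre-incubation.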

[4] = target: Peroxisome proliferator-activated receptor gamma (Homo sapiens) (UniProt P37231); experiment: qHTS assay to identify small molecule antagonists of the peroxisome proliferator-activated receptor gamma (PPARg) signaling pathway (AID 743191; calls by dose curve; note: series mostly up to about 63 µM; nearly all actives have a fitted effect of over 30% in size)
Method in brief: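 GeneBLAzer PPARg UAS-bla HEK293H cells, 5 h post-plating, exposed to compounds 17 h at 37C. LiveBLAzer B/G FRET substrate added for 1 h at room temperature; beta-lactamase reporter read by fluorescence intensity.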

[5] = qHTS assay to identify small molecule antagonists of the peroxisome proliferator-activated receptor gamma (PPARg) signaling pathway - cell viability counter screen (AID 743194); note: nearly all actives have a fitted effect of over 55% in size
Method in brief: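 Cytotoxicity counter screen in PPARg-bla HEK293H cells, same wells as reporter assay. Compounds plus 50 nM rosiglitazone (final) for 17 h at 37 C, then viability read by CellTiter-Glo luminescence.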

[6] = qHTS assay for small molecule agonists of the antioxidant response element (ARE) signaling pathway (AID 743202; active = well fitted activation curve with a large enough effect in the signal ratio in the repeat runs, not every such curve was filed as active; the % refers to the signal ratio)
Method in brief: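 HepG2 ARE-bla reporter line, 2,000 cells/well; 5 h preincubation 37 C/5% CO2; compound (DMSO) 16 h 37 C; B/G FRET substrate 2 h RT; fluorescence intensity.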

[7] = qHTS assay for small molecule agonists of the antioxidant response element (ARE) signaling pathway - cell viability counter screen (AID 743203; calls by dose curve; note: nearly all actives have a fitted effect of over 55% in size)
Method in brief: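 Viability counter screen: CellTiter-Glo luminescence, read after 30 min at room temperature, in ARE-bla HepG2 wells. Compound exposure lasted 16 h at 37C/5% CO2, following a 5 h pre-incubation of the cells after plating.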

[8] = qHTS assay for small molecule activators of the heat shock response signaling pathway - cell viability counter screen (AID 743209); note: nearly all actives have a fitted effect of over 50% in size
Method in brief: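 Cytotoxicity counter screen run in the same wells as the heat-shock bla reporter assay: HeLa HSE-bla cells, 5 h compound exposure at 37 C, viability read by CellTiter-Glo luminescence.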

[9] = qHTS assay for small molecule activators of the heat shock response signaling pathway (AID 743210; active = well fitted activation curve with a large enough effect in the signal ratio in the repeat runs, with a control signal flat, not every such curve was filed as active; the % refers to the signal ratio;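 note: HeLa cells with beta-lactamase reporter driven by heat shock elements; series mostly up to about 63 µM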)
Method in brief: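 Beta-lactamase reporter read-out: FRET substrate fluorescence after 2.5 h at RT, following 5 h compound treatment at 37 C of HeLa cells carrying HSE-driven bla reporter; quantitative HTS format.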

[10] = qHTS assay to identify small molecule agonists of the peroxisome proliferator-activated receptor delta (PPARd) signaling pathway - cell viability counter screen (AID 743211); note: nearly all actives have a fitted effect of over 55% in size
Method in brief: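 Following 5 h plating at 37 C and 5% CO2, PPARd UAS-bla HEK293H cells took up test compounds for 17 h. Viability was quantified by luminescence 30 min after CellTiter-Glo addition at room temperature.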

[11] = target: Peroxisome proliferator-activated receptor delta (Homo sapiens) (UniProt Q03181); experiment: qHTS assay to identify small molecule agonists of the peroxisome proliferator-activated receptor delta (PPARd) signaling pathway (AID 743212; calls by dose curve)
Method in brief: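 Read-out: beta-lactamase FRET fluorescence after 2 h room-temperature incubation with LiveBLAzer B/G substrate. Cells were HEK293H carrying a UAS-bla reporter for PPARd, treated at 37 C with DMSO-dissolved compounds.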

[12] = target: Peroxisome proliferator-activated receptor delta (Homo sapiens) (UniProt Q03181); experiment: qHTS assay to identify small molecule antagonists of the peroxisome proliferator-activated receptor delta (PPARd) signaling pathway (AID 743215; active = well fitted inhibition curve with a large enough effect in the signal ratio in the repeat runs, not every such curve was filed as active; the % refers to the signal ratio;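 note: cells stimulated with agonist L165041 at 300 nM final during compound exposure; series mostly up to about 62 µM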)
Method in brief: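 Agonist L165041 (300 nM final) added with compound to PPARd-bla HEK293H UAS-bla reporter cells; 17 h incubation at 37 C. Read-out: LiveBLAzer FRET substrate, 2 h at room temperature, fluorescence intensity.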

[13] = qHTS assay to identify small molecule agonists of the farnesoid-X-receptor (FXR) signaling pathway - cell viability counter screen (AID 743218); note: nearly all actives have a fitted effect of over 45% in size
Method in brief: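 Viability counter screen in the same wells: CellTiter-Glo luminescence, 30 min room-temperature incubation, measured after the beta-lactamase read. Cells were GeneBLAzer FXR-UAS-bla HEK 293T, compound-treated 16 h at 37C.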

[14] = target: Bile acid receptor (Homo sapiens) (UniProt Q96RI1); experiment: qHTS assay to identify small molecule agonists of the farnesoid-X-receptor (FXR) signaling pathway (AID 743220; active = well fitted activation curve with a large enough effect in the signal ratio in the repeat runs, not every such curve was filed as active; the % refers to the signal ratio)
Method in brief: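 FXR-UAS-bla HEK 293T cells carrying a UAS-driven beta-lactamase reporter were plated for 5 h at 37C/5% CO2, then exposed to DMSO-dissolved Tox21 10K compounds for 16 h at 37C. A LiveBLAzer B/G FRET substrate was loaded for 2 h at room temperature before fluorescence reading.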

[15] = qHTS assay to identify small molecule antagonists of the farnesoid-X-receptor (FXR) signaling pathway - cell viability counter screen (AID 743221; active = well fitted cell-killing curve with a large enough effect in the repeat runs, not every such curve was filed as active; note: nearly all actives have a fitted effect of over 50% in size)
Method in brief: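 Compound effects on cell number were measured as CellTiter-Glo luminescence in HEK 293T cells expressing FXR-UAS-bla, after 16 h at 37 C with 50 uM CDCA (final).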

[16] = target: Vitamin D3 receptor (Homo sapiens) (UniProt P11473); experiment: qHTS assay to identify small molecule agonists of the vitamin D receptor (VDR) signaling pathway (AID 743222; calls by dose curve)
Method in brief: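 Agonist mode, beta-lactamase reporter: fluorescence from LiveBLAzer B/G FRET substrate (2 h, room temperature) read after 16 h compound treatment at 37 C of VDR-bla cells, which were pre-incubated 4 h after seeding.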

[17] = target: Vitamin D3 receptor (Homo sapiens) (UniProt P11473); experiment: qHTS assay to identify small molecule antagonists of the vitamin D receptor (VDR) signaling pathway (AID 743223; active = well fitted inhibition curve with a large enough effect in the signal ratio in the repeat runs, not every such curve was filed as active; the % refers to the signal ratio)
Method in brief: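 Beta-lactamase activity in VDR-bla cells is measured by FRET substrate fluorescence (2 h, room temperature) after cells spend 16 h at 37C with test compound and 3 nM final 1alpha,25-dihydroxyvitamin D3.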

[18] = qHTS assay to identify small molecule antagonists of the peroxisome proliferator-activated receptor delta (PPARd) signaling pathway - cell viability counter screen (AID 743213); note: nearly all actives have a fitted effect of over 50% in size
Method in brief: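 CellTiter-Glo was added to PPARd-bla HEK293H wells following 17 h compound treatment in the presence of 300 nM L165041. Luminescence was recorded after 30 min at room temperature.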

[19] = qHTS assay to identify small molecule that activate the aryl hydrocarbon receptor (AhR) signaling pathway - cell viability counter screen (AID 743086);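 note: HepG2 liver cells carrying the AhR DRE luciferase reporter; series mostly up to about 70 µM; nearly all actives have a fitted effect of over 45% in size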
Method in brief: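 HepG2-AhR-luc (HG2L7.5c1) cells, 4000/well, treated 24 h at 37 C with compound; viability measured as CellTiter-Fluor fluorescence after 30 min in the same wells as the luciferase read.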

Measured: Potency

Chain of Aryl hydrocarbon receptor (Homo sapiens) (P35869 whole entry, looked up): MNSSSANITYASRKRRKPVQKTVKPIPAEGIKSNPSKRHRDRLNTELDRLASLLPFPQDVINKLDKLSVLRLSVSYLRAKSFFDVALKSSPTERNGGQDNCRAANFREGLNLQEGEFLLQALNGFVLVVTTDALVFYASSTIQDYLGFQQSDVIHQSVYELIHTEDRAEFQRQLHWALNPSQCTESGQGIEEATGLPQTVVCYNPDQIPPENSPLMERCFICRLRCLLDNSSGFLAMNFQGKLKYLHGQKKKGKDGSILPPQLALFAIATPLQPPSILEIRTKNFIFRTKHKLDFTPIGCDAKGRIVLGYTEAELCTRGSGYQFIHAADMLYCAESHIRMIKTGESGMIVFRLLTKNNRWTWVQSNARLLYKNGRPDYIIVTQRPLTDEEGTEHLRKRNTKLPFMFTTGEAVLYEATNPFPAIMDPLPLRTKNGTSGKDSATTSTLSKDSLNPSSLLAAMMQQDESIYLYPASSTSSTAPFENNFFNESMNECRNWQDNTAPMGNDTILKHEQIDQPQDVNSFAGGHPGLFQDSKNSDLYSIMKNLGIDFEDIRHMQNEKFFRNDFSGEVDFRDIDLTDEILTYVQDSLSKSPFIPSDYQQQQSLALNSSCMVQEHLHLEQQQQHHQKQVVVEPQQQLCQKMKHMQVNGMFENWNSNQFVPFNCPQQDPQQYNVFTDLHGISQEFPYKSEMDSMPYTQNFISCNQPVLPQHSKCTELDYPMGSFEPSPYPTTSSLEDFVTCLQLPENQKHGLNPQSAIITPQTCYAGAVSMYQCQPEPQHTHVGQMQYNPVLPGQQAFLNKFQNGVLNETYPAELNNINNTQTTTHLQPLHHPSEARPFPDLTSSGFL
Chain of Vitamin D3 receptor (Homo sapiens) (P11473 whole entry, looked up): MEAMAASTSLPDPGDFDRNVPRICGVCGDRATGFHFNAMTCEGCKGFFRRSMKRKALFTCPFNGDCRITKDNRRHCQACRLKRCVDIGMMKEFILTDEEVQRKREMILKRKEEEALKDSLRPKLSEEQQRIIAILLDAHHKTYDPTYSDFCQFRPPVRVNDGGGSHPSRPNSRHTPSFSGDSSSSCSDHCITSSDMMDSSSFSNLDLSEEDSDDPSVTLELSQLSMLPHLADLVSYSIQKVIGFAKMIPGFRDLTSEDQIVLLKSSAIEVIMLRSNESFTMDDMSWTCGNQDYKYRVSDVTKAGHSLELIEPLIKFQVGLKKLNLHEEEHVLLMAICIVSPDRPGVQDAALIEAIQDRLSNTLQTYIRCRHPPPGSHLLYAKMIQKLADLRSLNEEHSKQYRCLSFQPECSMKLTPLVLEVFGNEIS
Chain of Peroxisome proliferator-activated receptor delta (Homo sapiens) (Q03181 whole entry, looked up): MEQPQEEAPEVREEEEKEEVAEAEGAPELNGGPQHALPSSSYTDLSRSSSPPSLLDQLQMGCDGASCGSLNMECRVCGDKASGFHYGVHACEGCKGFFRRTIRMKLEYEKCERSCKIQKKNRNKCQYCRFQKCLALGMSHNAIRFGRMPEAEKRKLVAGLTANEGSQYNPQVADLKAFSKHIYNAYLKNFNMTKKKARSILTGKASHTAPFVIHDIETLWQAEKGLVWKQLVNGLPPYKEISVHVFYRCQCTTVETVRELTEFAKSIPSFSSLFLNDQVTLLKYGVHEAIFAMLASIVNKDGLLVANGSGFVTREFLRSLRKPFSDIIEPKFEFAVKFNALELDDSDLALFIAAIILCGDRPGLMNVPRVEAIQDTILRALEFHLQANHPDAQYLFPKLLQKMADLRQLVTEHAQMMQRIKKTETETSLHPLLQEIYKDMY
Chain of Bile acid receptor (Homo sapiens) (Q96RI1 whole entry, looked up): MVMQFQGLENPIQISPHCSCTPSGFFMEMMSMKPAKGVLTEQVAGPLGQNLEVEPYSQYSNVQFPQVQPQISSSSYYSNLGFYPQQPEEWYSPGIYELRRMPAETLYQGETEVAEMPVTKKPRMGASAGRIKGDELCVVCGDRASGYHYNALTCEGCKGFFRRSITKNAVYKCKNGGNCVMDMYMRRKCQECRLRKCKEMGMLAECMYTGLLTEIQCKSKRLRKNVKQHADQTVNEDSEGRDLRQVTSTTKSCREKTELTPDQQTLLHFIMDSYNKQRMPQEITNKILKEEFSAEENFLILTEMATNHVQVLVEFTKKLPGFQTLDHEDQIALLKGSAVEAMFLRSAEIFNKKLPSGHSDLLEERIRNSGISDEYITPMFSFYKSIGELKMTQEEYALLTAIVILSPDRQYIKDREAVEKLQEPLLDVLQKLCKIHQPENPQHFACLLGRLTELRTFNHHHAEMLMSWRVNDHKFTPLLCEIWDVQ
Chain of Peroxisome proliferator-activated receptor gamma (Homo sapiens) (P37231 whole entry, looked up): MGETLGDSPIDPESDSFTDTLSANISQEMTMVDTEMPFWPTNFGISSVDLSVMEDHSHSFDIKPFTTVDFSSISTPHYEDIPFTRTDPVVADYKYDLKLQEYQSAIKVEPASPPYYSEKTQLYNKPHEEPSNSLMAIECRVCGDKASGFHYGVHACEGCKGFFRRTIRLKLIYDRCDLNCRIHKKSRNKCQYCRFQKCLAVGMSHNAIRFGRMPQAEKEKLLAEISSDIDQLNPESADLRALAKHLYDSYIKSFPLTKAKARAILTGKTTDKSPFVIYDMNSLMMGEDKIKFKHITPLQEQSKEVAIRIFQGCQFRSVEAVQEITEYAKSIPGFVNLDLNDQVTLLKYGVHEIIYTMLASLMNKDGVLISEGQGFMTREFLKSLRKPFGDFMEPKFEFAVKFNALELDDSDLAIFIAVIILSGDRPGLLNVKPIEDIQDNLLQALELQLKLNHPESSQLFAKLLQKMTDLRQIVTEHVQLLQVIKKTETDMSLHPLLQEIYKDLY

COc1cc(C(=O)OC(COCCC(C)C)CN2CCOCC2)cc(OC)c1OC (centres undefined)
not listed: [18] | [19]
inactive: all other assays above

COc1cc(C(=O)NCc2ccc(OCCN(C)C)cc2)cc(OC)c1OC
not listed: [6] | [14] | [16] | [17] | [19]
inactive: all other assays above

C=C(C)C(=O)OCCOCCOCCOCCOC(=O)C(=C)C
not listed: [3] | [4] | [5] | [6] | [8] | [11] | [12]
inactive: all other assays above

C=COC(=O)C(C)(CC)CCC(C)C (centres undefined)
not listed: [15] | [17] | [19]
inactive: all other assays above

CCC(=O)OCc1ccccc1
not listed: [4] | [14] | [19]
inactive: all other assays above

CCOC(=O)COC(=O)c1ccccc1C(=O)OCC
not listed: [4] | [5] | [14]
inactive: all other assays above

C=CC(C)(CCC=C(C)C)OC(=O)CC (centres undefined)
not listed: [4] | [5] | [11] | [12] | [18]
inactive: all other assays above

CCCO[Si](OCCC)(OCCC)OCCC
not listed: [4] | [5] | [6] | [7] | [9] | [10] | [14] | [18]
inactive: all other assays above

CCCCN(CCC(=O)OCC)C(C)=O
not listed: [4] | [5] | [8] | [12] | [14] | [17]
inactive: all other assays above
